Test results taken from PubChem BioAssay AID1851 (National Center for Advancing Translational Sciences (NCATS), 2009).
Hit rate of the full screen: of about 16,000 compounds, about 5,800 (36%) were called active. About 23% were inconclusive and are not listed. The list shows a part of the results. Values without a mark were called inactive. Calls follow the shape of the dose curve; as a rule, active = well fitted curve in the direction sought with a large enough effect; inconclusive = small, poorly fitted or top-dose-only effect, or effect the other way; inactive = no such curve, though single readings can be large or run the other way.

These compounds were tested against Cytochrome P450 2C19 (Homo sapiens) (UniProt P33261) (assay: Cytochrome panel assay with activity outcomes). Conditions: recombinant CYP, pro-luciferin dealkylation, luminescence, p450-cyp2c19; series mostly up to 57.1 µM; activity, negative = inhibition: at the top concentration.
Sequence of Cytochrome P450 2C19 (Homo sapiens) (P33261 whole entry, looked up): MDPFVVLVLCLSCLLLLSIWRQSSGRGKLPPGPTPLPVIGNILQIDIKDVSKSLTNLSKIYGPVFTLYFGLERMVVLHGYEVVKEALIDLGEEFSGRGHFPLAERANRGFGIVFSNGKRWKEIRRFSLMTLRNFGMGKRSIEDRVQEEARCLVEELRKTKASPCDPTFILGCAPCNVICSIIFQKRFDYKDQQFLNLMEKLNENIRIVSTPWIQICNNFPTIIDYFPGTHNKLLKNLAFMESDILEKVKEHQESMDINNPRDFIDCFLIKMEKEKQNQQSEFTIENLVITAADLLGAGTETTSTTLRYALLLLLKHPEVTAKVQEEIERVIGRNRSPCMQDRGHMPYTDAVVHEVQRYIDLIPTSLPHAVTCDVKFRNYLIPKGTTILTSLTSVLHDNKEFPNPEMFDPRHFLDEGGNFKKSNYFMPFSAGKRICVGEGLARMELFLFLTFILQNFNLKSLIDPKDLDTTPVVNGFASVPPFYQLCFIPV
% is scaled to controls: 0 for no effect and ±100 for the full control effect.

Row | Structure (SMILES) | activity, negative = inhibition | AC50
1 | N#C/C(=C\NC(=S)c1ccncc1)c1nc2ccccc2s1 | -29.2% [at 11.4 µM] | 
2 | Cc1cnc(CNc2nc(-c3ccoc3)nc3ccccc23)cn1 | -27.9% | 
3 | Cn1c(=O)n2n(c1=O)[C@H]1[C@H](O)[C@H]3O[C@H]3C(=O)[C@H]1CC2 | 20.1% [at 11.4 µM] | 
4 | COc1ccc(S(=O)(=O)N2CCCN(CC(=O)Nc3ccc(OC)c(Cl)c3)CC2)cc1 |  | 0.0631 µM (active)
5 | Cc1ccc(C)c2sc(NC(=O)c3ccc(N4CCCCC4)c([N+](=O)[O-])c3)nc12 |  | 2.82 µM (active)
6 | CN(C)c1ccc(-c2nc(NC3CCNCC3)c3ccccc3n2)cc1 | -7.38% | 
7 | CO/N=C(\C)CCN1CCCCc2nc(C)c(C)cc21 | -22.3% [at 11.4 µM] | 
8 | COc1ccc(-n2nc3cc(C)c(NC(=S)NC(=O)c4ccccc4C)cc3n2)cc1 | -29.5% | 
9 | N#CCCn1c(=O)c(-c2cc(F)cc(F)c2)nc2cnc(N3CCOCC3)nc21 | -6.19% | 
10 | Cc1nn(C)c(Cl)c1S(=O)(=O)N[C@@H](c1ccccc1)[C@]1(C)C[C@H]1[C@@H](C)C(=O)Nc1ccc2ccccc2c1 | -25.4% | 
11 | c1ccc(-c2nc3ccccc3o2)nc1 |  | 14.1 µM (active)
12 | O=C(/C=C/c1ccccc1)NC(NC(=S)Nc1ccc(Cl)cc1)C(Cl)(Cl)Cl (stereo not given) |  | 3.55 µM (active)
13 | COc1ccc(C(=O)NC(=S)NC(C)(C)C)cc1Br |  | 3.55 µM (active)
14 | OCCN1CCN(CCOc2cccc(Cl)c2)CC1 | 28.5% | 
15 | CN(C)CCn1c(=O)n(Cc2ccco2)c(=O)c2c3c(sc21)CCCCC3 |  | 15.8 µM (active)
16 | CC(C)OC(=O)C(CC(=O)O)N1CCOCC1 (stereo not given) | -11.3% | 
17 | O=C1CC[C@](CCc2nc3ccccc3[nH]2)(c2ccccc2)C(=O)N1 | -21.5% [at 11.4 µM] | 
18 | C[C@@]12CC(=O)[C@@H]3[C@@H](CCC4=CC(=O)CC[C@]43C)[C@@H]1CC=C2CC(=O)O | 30.4% [at 11.4 µM] | 
19 | Cc1[nH]c2c(C)ccc(C)c2c1CC(=O)O |  | 0.316 µM (active)
20 | COC(=O)[C@H]1C[C@@H]1[C@H](NC(=O)OCc1ccccc1)c1ccccc1 |  | 3.16 µM (active)

Row | Structure (SMILES) | activity, negative = inhibition | AC50
21 | CO[C@H]1COC(=O)CCC[C@@H](C)[C@H](OC)COC(=O)[C@@H](C)NC(=O)C/C=C\[C@@H]1C | 31.3% [at 11.4 µM] | 
22 | Nc1ccc(Sc2cnn(-c3ccccc3)c(=O)c2Cl)cc1 |  | 0.1 µM (active)
23 | COC(=O)N1CCC2(CC1)CCN(c1ncccn1)CC2 | 9.12% | 
24 | COc1ccc(/C(O)=C2/C(=O)C(=O)N(CCN3CCOCC3)C2c2ccc(C)cc2)cc1 (stereo not given) | -8.32% | 
25 | c1cncc(-c2nc(N3CCNCC3)c3ccccc3n2)c1 | -18.2% | 
26 | CN(Cc1n[nH]c(=S)n1C)S(=O)(=O)c1ccccc1 | -24.8% | 
27 | CC(Oc1ccc(Cl)cc1Cl)C(=O)/C=C/N(C)C (stereo not given) |  | 2.82 µM (active)
28 | CCOC(=O)c1c(NC(=O)CSc2nnnn2C)sc(C)c1C |  | 10 µM (active)
29 | CCOC(=O)C1CCCN(C(=O)CCCOc2cc(=O)n(C)c3ccccc23)C1 (stereo not given) |  | 6.31 µM (active)
30 | CC(=NC1CCCCC1)c1ccccc1O | 3.59% [at 11.4 µM] | 
31 | CN(C)c1ncc2nc(-c3cc(F)cc(F)c3)c(=O)n(Cc3ccc(F)cc3)c2n1 | 36.3% | 
32 | c1ccc(CSc2nnc3c4ccccc4c4ccccc4c3n2)cc1 | -34.7% [at 11.4 µM] | 
33 | CC1(C)Oc2cc(N)c([N+](=O)[O-])cc2O1 |  | 10 µM (active)
34 | CCCCNC(=S)NNC(=O)CCn1nc(C)c(Br)c1C |  | 11.2 µM (active)
35 | CC(C)(C)c1nc(SCC(=O)Nc2ccc3c(c2)OCCO3)c2ccccc2n1 |  | 1.78 µM (active)
36 | COc1ccc(-n2c(CNC(=O)c3ccc(S(=O)(=O)N4CCCC4)cc3)n[nH]c2=S)cc1 | -27.5% | 
37 | N#Cc1cccc(NC(=O)N2CC3(CCN(C(=O)c4cc(C(F)(F)F)cc(C(F)(F)F)c4)CC3)C2)c1 |  | 0.631 µM (active)
38 | O=C1C(=O)c2ccccc2C(O)=C1C(C1=C(O)c2ccccc2C(=O)C1=O)c1ccc(Cl)cc1 |  | 3.98 µM (active)
39 | CCOC(=O)CCN1C(=O)[C@H]2[C@@H]3[C@H](O)[C@H](O)CC(=O)[C@H]3CC[C@H]2C1=O | -31.9% [at 11.4 µM] | 
40 | O=S1(=O)C=C(SCc2cccc(Cl)c2)Nc2ccccc21 |  | 0.891 µM (active)

Row | Structure (SMILES) | activity, negative = inhibition | AC50
41 | CC(=O)Nc1ccc(C2=NN(CC#N)C(=O)SC2)cc1 | -35.8% | 
42 | C[C@@H]1CC[C@@H]2C(=O)N3[C@@H](CC[C@@H](C)[C@@H]3c3ccc(-c4ccco4)cc3)C(=O)N2[C@H]1c1ccc(-c2ccco2)cc1 | 0.199% [at 11.4 µM] | 
43 | FC(F)(F)c1cccc(N2CCN(CC3CC4C=CC3C4)CC2)c1 (stereo not given) |  | 8.91 µM (active)
44 | O=C(OCC(=O)c1ccc([N+](=O)[O-])cc1)/C(=C\c1ccc(Cl)cc1)NC(=O)c1ccccc1 |  | 3.98 µM (active)
45 | CN(C)C(=O)c1ccc(-c2cncnc2NC2CCNCC2)cc1 | 32.8% | 
46 | COc1ccc(C(=O)N/N=C/c2cccc3cccnc23)cc1 |  | 28.2 µM (active)
47 | C(=N\N1CCN(C2c3ccccc3-c3ccccc32)CC1)/c1cccnc1 |  | 0.251 µM (active)
48 | Cc1ccc(OCC(=O)NC2=NCCS2)cc1 |  | 17.8 µM (active)
49 | COc1ccc(-c2cc(C(F)(F)F)n3nc(C(=O)N4CCCCC4)cc3n2)cc1 |  | 14.1 µM (active)
50 | CC(=O)N[C@@H]1CONC1=O | 21.6% [at 11.4 µM] | 
51 | C[C@H](CO)NC(=O)[C@H](C)[C@H]1C[C@]1(C)[C@H](NC(=O)OCc1ccccc1)c1ccccc1 |  | 0.631 µM (active)
52 | CNc1csc(C)c(C)c1=O |  | 28.2 µM (active)
53 | CC1CCN(CC[C@@H]2CCCN2S(=O)(=O)c2cccc(O)c2)CC1 | 15.1% | 
54 | CNc1ncncc1-c1ccc(C(=O)N(C)C)cc1 |  | 25.1 µM (active)
55 | O=C(O)[C@H](CCc1ccccn1)c1ccccc1 | 9.85% [at 11.4 µM] | 
56 | C=CCn1c(SCC(=O)N2CC(=O)Nc3ccccc32)nc2scc(-c3ccccc3)c2c1=O |  | 7.94 µM (active)
57 | O=C1[C@@H]2[C@@H](C(=O)N1c1ccc(OCc3ccccc3)cc1)[C@@H]1c3ccccc3[C@@H]2[n+]2ccccc21 | -10.9% [at 11.4 µM] | 
58 | CC(C)OC(=O)CN1CCN(C2c3ccccc3-c3ccccc32)CC1 |  | 7.08 µM (active)
59 | Cn1c(-c2ccc(F)cc2)cnc1NCc1cccc(F)c1 |  | 6.31 µM (active)
60 | CC(=O)C=NCC(=O)O | -14.5% [at 11.4 µM] | 
